Results filed as inconclusive are left out. Active and inactive are the calls of the source. Unless noted, calls come from the whole dose curve; as a rule, active = well fitted curve in the direction sought with a large enough effect in the repeat runs; inconclusive = weak or mixed curves; inactive = no such curve, though single readings can be large; an effect the other way counts as inactive or inconclusive.
Key:
[1] = target: Luciferin 4-monooxygenase (Photinus pyralis) (UniProt P08659); experiment: qHTS assay to identify small molecule inhibitors of firefly luciferase (AID 1224835); note: nearly all actives have a fitted effect of over 25% in size; note: potency is the fitted concentration of half-maximal effect
Luciferin 4-monooxygenase (Photinus pyralis), sequence (P08659 whole entry, looked up): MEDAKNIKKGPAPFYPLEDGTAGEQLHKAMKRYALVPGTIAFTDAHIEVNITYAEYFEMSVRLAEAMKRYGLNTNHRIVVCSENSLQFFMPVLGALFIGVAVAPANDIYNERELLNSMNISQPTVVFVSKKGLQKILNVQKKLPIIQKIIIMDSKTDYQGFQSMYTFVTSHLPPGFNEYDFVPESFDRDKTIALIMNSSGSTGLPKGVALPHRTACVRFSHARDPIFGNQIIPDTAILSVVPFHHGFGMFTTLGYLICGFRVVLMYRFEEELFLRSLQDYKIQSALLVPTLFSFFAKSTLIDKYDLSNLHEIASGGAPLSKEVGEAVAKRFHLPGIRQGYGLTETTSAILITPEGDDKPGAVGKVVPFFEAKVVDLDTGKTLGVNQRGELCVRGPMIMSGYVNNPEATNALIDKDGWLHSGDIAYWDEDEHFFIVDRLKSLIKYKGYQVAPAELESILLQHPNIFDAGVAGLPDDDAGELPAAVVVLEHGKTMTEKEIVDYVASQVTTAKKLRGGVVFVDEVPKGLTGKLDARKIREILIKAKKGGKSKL
In short: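 Quantitative HTS format; KM concentrations of both substrates. Purified P. pyralis FLuc activity quantified from luminescence images.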

[2] = qHTS assay to identify small molecule agonists of the constitutive androstane receptor (CAR) signaling pathway - cell viability counter screen (AID 1224836); note: nearly all actives have a fitted effect of over 45% in size; note: potency is the fitted concentration of half-maximal effect
In short: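 Using CellTiter-Fluor, viability of HepG2 cells harbouring hCAR and CYP2B6-2.2kb was measured following 23 h incubation with a 15-concentration compound series plus PK11195 (0.75 uM final).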

[3] = qHTS assay to identify small molecule antagonists of the constitutive androstane receptor (CAR) signaling pathway - cell viability counter screen (AID 1224837); note: nearly all actives have a fitted effect of over 45% in size; note: potency is the fitted concentration of half-maximal effect
In short: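 To flag cytotoxic false antagonists, HepG2 hCAR/CYP2B6-2.2kb cells were treated 23 hr with 15-concentration compound series and 50 nM CITCO at 37 C/5% CO2; CellTiter-Fluor fluorescence was the measured end point.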

[4] = target: Nuclear receptor subfamily 1 group I member 3 (Homo sapiens) (UniProt Q14994); experiment: qHTS assay to identify small molecule antagonists of the constitutive androstane receptor (CAR) signaling pathway (AID 1224838);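 note: HepG2 cells stably expressing hCAR with CYP2B6 luciferase reporter stimulated by CITCO; nearly all actives have a fitted effect of over 40% in size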; note: potency is the fitted concentration of half-maximal effect
Nuclear receptor subfamily 1 group I member 3 (Homo sapiens), sequence (Q14994 whole entry, looked up): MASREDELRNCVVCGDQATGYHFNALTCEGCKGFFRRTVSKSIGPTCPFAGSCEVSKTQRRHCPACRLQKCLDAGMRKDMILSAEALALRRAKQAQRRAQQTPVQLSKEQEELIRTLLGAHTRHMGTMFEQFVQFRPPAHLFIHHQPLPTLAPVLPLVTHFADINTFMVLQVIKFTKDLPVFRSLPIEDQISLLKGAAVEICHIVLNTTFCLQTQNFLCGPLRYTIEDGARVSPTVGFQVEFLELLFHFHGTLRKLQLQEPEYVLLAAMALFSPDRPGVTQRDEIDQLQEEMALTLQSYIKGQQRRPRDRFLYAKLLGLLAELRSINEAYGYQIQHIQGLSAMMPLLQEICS
In short: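 Human hepatoma HepG2 cells expressing hCAR and a CYP2B6 promoter (2.2 kb) luciferase construct; compound titration (15 points) with 50 nM CITCO final, 24 h at 37 C/5% CO2; luminescence via ONE-Glo after 30 min at room temperature.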

[5] = target: Nuclear receptor subfamily 1 group I member 3 (Homo sapiens) (UniProt Q14994); experiment: qHTS assay to identify small molecule agonists of the constitutive androstane receptor (CAR) signaling pathway (AID 1224839);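 note: HepG2 cells stably carrying human CAR and a CYP2B6 luciferase reporter; nearly all actives have a fitted effect of over 15% in size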
In short: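 Double-stable HepG2 cells (hCAR, CYP2B6-2.2kb) seeded 4 h before compound addition. Exposure 24 h with 0.75 uM PK11195 final. Luciferase detected by ONE-Glo.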

[6] = qHTS assay to identify small molecule antagonists of the estrogen related receptor signaling pathway with the pleiotropic PPARgamma coactivator (PGC) from Tox21 10K library - cell viability counter screen (AID 1224840; active = well fitted cell-killing curve with a large enough effect in the repeat runs, not every such curve was filed as active; note: nearly all actives have a fitted effect of over 40% in size; note: potency is the fitted concentration of half-maximal effect)
In short: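 Seeded PGC/ERR cells (2,000/well, 6 h, 37 C/5% CO2) get compound by pin tool; 17.5 h incubation at 37 C; CellTiter-Fluor added, 30 min, fluorescence measured.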

[7] = target: Thyrotropin receptor (Homo sapiens) (UniProt P16473); experiment: qHTS assay to identify small molecule agonists of the thyroid stimulating hormone receptor (TSHR) signaling pathway (AID 1224843; calls by dose curve; note: nearly all actives have a fitted effect of over 45% in size)
Thyrotropin receptor (Homo sapiens), sequence (P16473 whole entry, looked up): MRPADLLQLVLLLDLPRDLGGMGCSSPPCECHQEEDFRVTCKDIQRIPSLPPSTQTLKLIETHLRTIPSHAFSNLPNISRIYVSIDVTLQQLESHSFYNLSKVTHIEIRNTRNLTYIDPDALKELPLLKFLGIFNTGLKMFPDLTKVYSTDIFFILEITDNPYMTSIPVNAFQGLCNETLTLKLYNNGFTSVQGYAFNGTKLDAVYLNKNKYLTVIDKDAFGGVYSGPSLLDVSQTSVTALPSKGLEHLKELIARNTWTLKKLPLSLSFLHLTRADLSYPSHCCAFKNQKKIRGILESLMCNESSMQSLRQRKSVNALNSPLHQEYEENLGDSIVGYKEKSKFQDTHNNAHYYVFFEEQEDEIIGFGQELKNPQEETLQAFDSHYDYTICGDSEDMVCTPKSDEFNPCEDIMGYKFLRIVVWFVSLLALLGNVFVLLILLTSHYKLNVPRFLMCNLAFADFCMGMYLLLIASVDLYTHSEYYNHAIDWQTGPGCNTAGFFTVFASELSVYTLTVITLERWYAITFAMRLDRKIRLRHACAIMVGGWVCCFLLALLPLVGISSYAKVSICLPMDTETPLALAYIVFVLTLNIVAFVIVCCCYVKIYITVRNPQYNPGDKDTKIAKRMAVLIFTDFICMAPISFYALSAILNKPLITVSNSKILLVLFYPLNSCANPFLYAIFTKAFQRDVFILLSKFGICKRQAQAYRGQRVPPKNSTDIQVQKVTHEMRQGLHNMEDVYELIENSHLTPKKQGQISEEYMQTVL
In short: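 Using 15 concentrations per compound in triplicate, cAMP production was monitored in TSHR-HEK293 cells after 30 min compound incubation at RT; HTRF reagents followed, with fluorescence intensity recorded after 1 h.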

[8] = qHTS assay to identify small molecule agonists of the hypoxia (HIF-1) signaling pathway - cell viability counter screen (AID 1224844; calls by dose curve; note: nearly all actives have a fitted effect of over 50% in size; note: potency is the fitted concentration of half-maximal effect)
In short: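 HRE-bla ME-180; 0.5% dFBS; cpd 17 h, 37C, 5% CO2; CellTiter-Glo lum., 30 min RT, post-FRET read, same wells.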

[9] = qHTS assay to identify small molecule agonists of H2AX (AID 1224845; active = well fitted activation curve with a large enough effect in the signal ratio in the repeat runs, not every such curve was filed as active; the % refers to the signal ratio)
In short: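 Wild-type CHO-K1 cells plated overnight, then exposed 3 hr at 37C to compounds at 15 concentrations (0.76% DMSO). Lysed, then HTRF anti-pH2AX(S139)-cryptate/anti-H2AX-d2 detection after 24 hr at room temperature; emissions 665 and 620 nm.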

[10] = qHTS assay to identify small molecule agonists of the hypoxia (HIF-1) signaling pathway (AID 1224846; active = well fitted activation curve with a large enough effect in the signal ratio in the repeat runs, not every such curve was filed as active; the % refers to the signal ratio)
In short: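 Reporter induction in HRE-bla ME-180 cells is taken as agonism: cells sit 5 hrs after plating, receive compounds or DMSO only, incubate 17 hrs at 37C under 5% CO2, and are loaded with CCF4-AM for beta-lactamase FRET measurement.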

[11] = qHTS assay to identify small molecule agonists of H2AX - cell viability counter screen (AID 1224847; calls by dose curve; note: nearly all actives have a fitted effect of over 30% in size; note: potency is the fitted concentration of half-maximal effect)
In short: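 Quantitative HTS viability measurement: CHO-K1 wild-type cells in serum (10% FBS) medium, short 3 hr drug exposure at 37C with 0.76% DMSO, CellTiter-Glo luminescent detection.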

[12] = qHTS RealTime-Glo MT Cell Viability Assay in HepG2 cells - 24 hour (AID 1224867); note: nearly all actives have a fitted effect of over 50% in size; note: potency is the fitted concentration of half-maximal effect
In short: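 qHTS, HepG2, 600 cells/well, RealTime-Glo (NanoLuc + prosubstrate) added with cells; 5 h preincubation; DMSO compound addition; 37 C; luminescence at 0/8/16/24/32/40 h.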

[13] = qHTS RealTime-Glo MT Cell Viability Assay in HEK293 cells - 32 hour (AID 1224868); note: nearly all actives have a fitted effect of over 50% in size; note: potency is the fitted concentration of half-maximal effect
In short: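 Assay medium contained NanoLuc luciferase plus cell-permeant prosubstrate, added with HEK293 cells at 600 cells/well. After 5 h at 37 C/5% CO2 compounds were added; plates stayed at 37 C for 40 h with serial luminescence reads.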

[14] = A CellTox Green Cytotoxicity Assay to monitor cytotoxicity in HEK293 cells - 0 hour (AID 1224869); note: nearly all actives have a fitted effect of over 50% in size
In short: (§1)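 Tox21 screen in HEK293: membrane-impermeant cyanine dye fluoresces on binding dead-cell DNA; compound pinned 5 h post-seeding, plates held at 37 C, signal read repeatedly through 40 h.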

[15] = qHTS RealTime-Glo MT Cell Viability Assay in HepG2 cells - 40 hour (AID 1224870); note: nearly all actives have a fitted effect of over 50% in size; note: potency is the fitted concentration of half-maximal effect
In short: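 HepG2 cells mixed with RealTime-Glo MT reagents (NanoLuc plus cell-permeant prosubstrate) were seeded at 600 cells/well, incubated 5 h at 37 C/5% CO2, then pinned with compounds in DMSO; nonlytic luminescence tracked viability during 40 h treatment.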

[16] = A CellTox Green Cytotoxicity Assay to monitor cytotoxicity in HEK293 cells - 40 hour (AID 1224871); note: nearly all actives have a fitted effect of over 45% in size; note: potency is the fitted concentration of half-maximal effect
In short: as §1

[17] = qHTS assay to identify small molecule antagonists of the estrogen related receptor signaling pathway with the pleiotropic PPARgamma coactivator (PGC) from Tox21 10K library (AID 1224841; call rule not given here; note: potency is the fitted concentration of half-maximal effect)
In short: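 Test chemicals dissolved in DMSO were applied to pre-incubated (6 h) PGC/ERR cells at 2,000 cells/well for an 18 h, 37 C treatment; reporter luminescence was then read using One-Glo.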

[18] = qHTS assay to identify small molecule agonists of the estrogen related receptor signaling pathway with the pleiotropic PPARgamma coactivator (PGC) from Tox21 10K library (AID 1224842); note: nearly all actives have a fitted effect of over 15% in size
In short: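 PGC/ERR reporter cells (NTP line) were seeded 2,000 per well, rested 6 h at 37 C/5% CO2, then pin-dosed with compounds in DMSO for 18 h at 37 C; luciferase read by One-Glo luminescence after 30 min at room temperature.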

[19] = qHTS assay to identify small molecule antagonists of the estrogen related receptor (ERR) signaling pathway from Tox21 library (AID 1224848); note: nearly all actives have a fitted effect of over 50% in size; note: potency is the fitted concentration of half-maximal effect
In short: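 Tox21 10K compounds in DMSO tested for ERR pathway antagonism in NTP's ERR cell line; 18 h, 37 C exposure; ONE-Glo luminescence.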

[20] = qHTS assay to identify small molecule agonists of the estrogen related receptor (ERR) signaling pathway from Tox21 library (AID 1224849; calls by dose curve; note: nearly all actives have a fitted effect of over 15% in size); conditions: ERR reporter cell line, ONE-Glo luciferase, 18 h; at 92.4 µM (top of the series) unless noted
In short: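 Tox21 compounds tested for ERR agonism in an NTP reporter cell line: 18 h treatment at 37 C, then ONE-Glo luminescence.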
% is set by controls: 0 for no effect and ±100 for the full control effect.

CC1CCCCC1
inactive: Potency [1] | Potency [2] | Potency [3] | Potency [4] | Potency [5] | Potency [6] | Potency [7] | Potency [8] | Potency [9] | outcome [10] | Potency [11] | Potency [12] | Potency [13] | Potency [14] | Potency [15] | Potency [16]

c1cc[nH]c1
inactive: Potency [1] | Potency [2] | Potency [3] | Potency [4] | Potency [5] | Potency [6] | Potency [17] | Potency [18] | Potency [7] | Potency [8] | Potency [9] | outcome [10] | Potency [11] | Potency [19] | activity change, positive = activation [20] -5.69% | Potency [12] | Potency [13] | Potency [14] | Potency [15] | Potency [16]

C[Si](C)O[Si](C)C
inactive: Potency [1] | Potency [2] | Potency [3] | Potency [4] | Potency [5] | Potency [6] | Potency [7] | Potency [8] | Potency [9] | outcome [10] | Potency [11] | Potency [12] | Potency [13] | Potency [14] | Potency [16]

CN1CN(C)CN(C)C1
inactive: Potency [1] | Potency [2] | Potency [3] | Potency [4] | Potency [5] | Potency [6] | Potency [17] | Potency [18] | Potency [7] | Potency [8] | Potency [9] | outcome [10] | Potency [11] | Potency [19] | activity change, positive = activation [20] 7.33% | Potency [12] | Potency [13] | Potency [14] | Potency [15] | Potency [16]

O=C1C=CC(=O)N1c1ccccc1
active: Potency [1] 22.4 µM | Potency [2] 54.5 µM | Potency [3] 27.3 µM | Potency [4] 27.3 µM | Potency [6] 30.6 µM | Potency [17] 54.5 µM | Potency [8] 21.9 µM | Potency [11] 45 µM | Potency [19] 54.5 µM | Potency [12] 13.8 µM | Potency [13] 11 µM | Potency [15] 11 µM | Potency [16] 11 µM
inactive: Potency [5] | Potency [18] | activity change, positive = activation [20] -78.1% | Potency [14]

CC(C)(C)C1=CC(=O)C=C(C(C)(C)C)C1=O
inactive: Potency [1] | Potency [2] | Potency [3] | Potency [4] | Potency [5] | Potency [6] | Potency [7] | Potency [8] | Potency [9] | outcome [10] | Potency [11] | Potency [12] | Potency [13] | Potency [14] | Potency [15]

OCCCc1cccnc1
inactive: Potency [1] | Potency [2] | Potency [3] | Potency [4] | Potency [5] | Potency [6] | Potency [7] | Potency [8] | Potency [9] | outcome [10] | Potency [11] | Potency [12] | Potency [13] | Potency [14] | Potency [16]

From PubChem BioAssay (Tox21)
